Data from PubChem BioAssay (EPA / NIEHS).
Activity calls are given as the source filed them. The calls were made as follows: active = hit-call score of the fitted dose curve at least 0.9, where 1 is the maximum; inactive = score below 0.9.

Read-out: Forkhead box O1 (FOXO1), FOXO1 (gene 2308)
Assay: LTEA_HepaRG_FOXO1: Life Technologies and Expression Analysis (LTEA) Assay for Forkhead box O1 (FOXO1) using HepaRG (AID 2283456)
Conditions: mRNA level, 48 h; actives raise or lower the signal
Experimental: LTEA_HepaRG is a cell based, multiplexed-readout assay that uses HepaRG, a human liver cell line, with measurements taken at 48 hours after chemical dosing on a 96-well plate.LTEA_HepaRG_FOXO1 is one of 102 assay component(s) measured in the LTEA HepaRG cell culture assay. It is a marker of Cell proliferation, survival, death.Data from the assay component LTEA_HepaRG_FOXO1 was analyzed into 1 endpoint. This assay endpoint, LTEA_HepaRG_FOXO1, was analyzed with bidirectional fitting relative to DMSO as the negative control and baseline of activity. Using a type of inducible reporter, measures of mRNA induction for gain or loss-of-signal activity can be used to understand regulation of transcription factor activity. To generalize the intended target to other relatable targets, this assay endpoint is annotated to the dna binding intended target family, where the subfamily is forkhead box protein.
A total of 1060 chemcials from the ToxCast library were tested in eight-point concentration-response experiments. Cell culture and cytotoxicity assays were conducted at Thermo Fisher Scientific's Custom Services facility (Madison, WI). A single lot of human HepaRG cells (Thermo Fisher Scientific, Frederick, MD) was used for the cell culture experiments. 96-well format collagen type I coated plates of human HepaRG cells were prepared using established methods. Briefly, cryopreserved HepaRG cells were thawed, plated at a density of approximately 100,000 cells/well in HepaRG Thaw, Plate, and General Purpose media (HPRG770, Thermo Fisher Scientific), and incubated for 48 hours. 0.5% DMSO was selected as vehicle control to balance the requisite need of DMSO in HepaRG cultures to maintain differentiation (for example, baseline metabolism, proportions of hepatocytes vs. cholangiocytes), while enabling further hepatic receptor pathway activation (for example, PXR and CAR) in response to chemical exposure. 48 hours after plating, the culture medium was replaced with HepaRG Serum-Free Incudtion Media. Cells were exposed to each test chemical in duplicate and maintained in CO2 incubators for another 48 hours. Chemical plates were thawed to room temperature and 200x concentrations of treatment groups were prepared. 8-point conentration-reponse curves were made with the highest exposure at 100 uM, followed by half-log dilutions, all in 0.5% DMSO. Each test plate contained variouse controls, induction positive controls (1mM phenobarbital), cytotoxicity positive controls ([…] aflatoxin B1), vehicle controls (0.5% DMSO), and total lysis controls (0.5% DMSO). Cell morphology images were taken using an Essen IncuCyte FLR automated microscope, with six 96-well plates imaged in about 24 minutes. Images were captured and exported and JPEG files. Spent culture media was transfered to black-well plates for the LDH assay, and remaining media was sorted at -80 C for later use. Cells were treated with RLT buffer and frozen until shipped for gene expression analysis. Total RNA was isolated from the cell suspension in 75 uL of Buffer RLT (Qiagen, Germantown, MD 20874) by Quintiles/Expression Analysis (Durham, NC) using a custom isolation procedure. Total RNA from each plate well was transferred to a preamplification plate. Fluidigm's 96.96 Dynamic ArrayTM (Fluidigm, Amsterdam, the Netherlands) technology was used for gene expression analyses by quantitative reverse transcription polymerase chain reaction (qRT-PCR, performed by Quintiles/Expression Analysis, Durham, NC)89. Standard TaqManTM Assays (Applied Biosystems/ThermoFisher Scientific, Foster City, CA) were used to assess the expression of 93 genes selected based on their selectivity and sensitivity to important hepatic receptors known to be modulated by environmental chemicals; importance in human hepatocyte functionality; and hepatotoxicity. […]

Row | SMILES | outcome | AC50
1 | O=C(c1ccc(O)cc1O)c1ccc(O)cc1O | inactive | –
2 | CCCOC(=O)c1ccc(C(=O)OCCC)nc1 | inactive | –
3 | COc1c(Cl)ccc(Cl)c1C(=O)O | inactive | –
4 | CCNc1nc(N)nc(Cl)n1 | inactive | –
5 | CCCCC(CC)COC(=O)c1ccccc1C(=O)O (stereo not given) | inactive | –
6 | CCN(Cc1c(F)cccc1Cl)c1c([N+](=O)[O-])cc(C(F)(F)F)cc1[N+](=O)[O-] | inactive | –
7 | C#CCOC(=O)[C@@H](C)Oc1ccc(Oc2ncc(Cl)cc2F)cc1 | inactive | –
8 | COC(=O)c1ccccc1C(=O)O | inactive | –
9 | CCOC(=O)C(C)Oc1ccc(Oc2cnc3cc(Cl)ccc3n2)cc1 (stereo not given) | inactive | –
10 | Cc1nn(C)c(Oc2ccccc2)c1C=NOCc1ccc(C(=O)OC(C)(C)C)cc1 | – | 2.81 µM (active)
11 | CCCCOCCOCCOCc1cc2c(cc1CCC)OCO2 | inactive | –
12 | c1ccc(Nc2ccccc2)cc1 | inactive | –
13 | COC(=O)c1ccc(I)cc1S(=O)(=O)NC(=O)Nc1nc(C)nc(OC)n1 | inactive | –
14 | O=C(O)c1ccccc1 | inactive | –
15 | COCCO | inactive | –
16 | CCC(C)OC(=O)N1CCCCC1CCO (stereo not given) | inactive | –
17 | CCCCC(CC)CN1C(=O)C2C3C=CC(C3)C2C1=O (stereo not given) | inactive | –
18 | CC(=O)[C@H]1CC[C@H]2[C@@H]3CCC4=CC(=O)CC[C@]4(C)[C@H]3CC[C@]12C | – | 80.5 µM (active)
19 | N#CSCSc1nc2ccccc2s1 | inactive | –
20 | O=C(c1ccccc1)C1CCCCC1 | inactive | –

Row | SMILES | outcome | AC50
21 | CN(C)C(=O)Nc1ccc(Cl)c(Cl)c1 | inactive | –
22 | Oc1ccc(C(c2ccc(O)cc2)C(Cl)(Cl)Cl)cc1 | – | 93.2 µM (active)
23 | CC(C)CCCCCCc1ccc(O)cc1 | inactive | –
24 | CC(C)(C)[C@@H](O)[C@@H](Cc1ccc(Cl)cc1)n1cncn1 | inactive | –
25 | COC(=O)CSc1cc(N=c2sc(=O)n3n2CCCC3)c(F)cc1Cl | inactive | –
26 | CC1(C)C(C=C(Cl)Cl)C1C(=O)OCc1cccc(Oc2ccccc2)c1 (stereo not given) | inactive | –
27 | C=CCOC(Cn1ccnc1)c1ccc(Cl)cc1Cl (stereo not given) | – | 78.1 µM (active)
28 | C[C@]12CC[C@@H]3c4ccc(O)cc4C[C@@H](CCCCCCCCCS(=O)CCCC(F)(F)C(F)(F)F)[C@H]3[C@@H]1CC[C@@H]2O (stereo not given in full) | – | 0.0681 µM (active)
29 | O=C(Nc1ccc([N+](=O)[O-])cc1Cl)c1cc(Cl)ccc1O | – | 3.33 µM (active)
30 | CCCN(CCC)C(=O)SCC | inactive | –
31 | CCCOC(=O)NCCCN(C)C | inactive | –
32 | S=C([S-])NCCNC(=S)[S-].[Mn+2] | – | 9.26 µM (active)
33 | CCCCCCC(C)OC(=O)COc1nc(F)c(Cl)c(N)c1Cl (stereo not given) | inactive | –
34 | CCOC(=O)c1ccc(O)cc1 | inactive | –
35 | CCSC(=O)N(CC(C)C)CC(C)C | inactive | –
36 | CCOC(=O)COc1cc(-n2ncc(C(F)(F)F)c(C)c2=O)c(F)cc1Cl | inactive | –
37 | O=C(O)C1(C(=O)Nc2ccc(Cl)cc2Cl)CC1 | inactive | –
38 | CCCN(CCC)c1c([N+](=O)[O-])cc(C(F)(F)F)c(N)c1[N+](=O)[O-] | inactive | –
39 | CCCCCOC(=O)COc1cc(N2C(=O)C3=C(CCCC3)C2=O)c(F)cc1Cl | inactive | –
40 | OB(O)O | inactive | –
